Bioassay records: PubChem BioAssay, National Center for Advancing Translational Sciences (NCATS)
CHX counter: counter-screen for Shiga toxin inhibitors: cycloheximide protein synthesis inhibition. max response, %. cell reporter, cycloheximide protein synthesis inhibition counterscreen. 300,000 tested, 12% active. AID 2314; in the data active = max response mostly above about 13%, no sharp cut-off; inactive = mostly below about 14%; also: read at 38.3 µM for the half of the compounds with a filed dose; 0% is about no effect
LASV entry inh: inhibitors of Lassa virus binding or cell entry; Lassa virus pseudotype entry inhibition, cell reporter; Potency, µM (highest dose often 37.9 µM), without a hit: at the top dose activity change, negative = inhibition, most hits filed as inhibitors; 300,000 tested, 1.2% active; calls by dose curve; tested in HEK293 cells; also: potency is read from the fitted curve at half-maximal effect; % is scaled to controls: 0 for no effect and ±100 for the full control effect; nearly all actives have a fitted effect of over 50% in size
Shiga toxin inh: blocks Shiga toxin action in Vero cells; Vero cells, Shiga toxin protein synthesis inhibition reporter; inhibition, % at 38.7 µM; 290,000 tested, 9.2% active; in the data active = inhibition mostly above about 28%, no sharp cut-off; inactive = mostly below about 43%; also: 0% is about no effect
MARV entry inh: blocks Marburg virus binding to or entry into cells; Marburg virus pseudotyped entry inhibition, cell reporter; Potency, µM (top dose mostly 37.8 µM), for inactives: at the top dose activity change, negative = inhibition, hits mostly inhibitors; 300,000 tested, 1.8% active; AID 540276; calls by dose curve; tested in HEK293 cells; also: potency is read from the fitted curve at half-maximal effect; % is scaled to controls: 0 for no effect and ±100 for the full control effect
AMA1 RON2 block: inhibitors of Plasmodium falciparum AMA1-RON2 interaction | 360,000 tested, 0.2% active | AID 720542 | AlphaScreen AMA1-biotinylated RON2 peptide binding | Potency, µM (highest dose often 58.2 µM), for inactives: top-dose activity change, negative = inhibition, hits mostly inhibitors; active = well fitted inhibition curve with a large enough effect; inconclusive = small, poorly fitted or top-dose-only effect; inactive = no such curve, though single readings can be large or run the other way;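 also: potency is read from the fitted curve at half-maximal effect; 0% = vehicle wells and -100% = peptide control; nearly all actives have a fitted effect of over 45% in size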
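AMA1 (3D7) with his tag at 25 nM final met compounds first, then biotinylated RON2 peptide at 25 nM; detection used donor plus acceptor beads, 10 µg/mL apiece, read by AlphaScreen after 30 min at room temperature.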
The depositor's hits bear a star; ? = inconclusive; nt = no result given; [ ] = remark or other dose. Shown is part of a subset that was picked to be rich in hits.

SMILES	CHX counter	LASV entry inh	Shiga toxin inh	MARV entry inh	AMA1 RON2 block
CC1CCc2nn(CC(=O)N3CCc4ccccc43)cc2C1 (stereo not given)	-4	nt	-4	nt	-8%
Cc1csc(SCC(=O)Nc2nncs2)n1	-4	7%[46.1 µM]	13	5%[46.1 µM]	5%
Cc1cc2cc(CNC(=O)Nc3ccccc3)ccc2n1C	18*	?	48*	29%	?
CC(C)(C)OC(=O)NCCC(=O)N/N=C/c1ccc2nccnc2c1	-3	12%	-6	-11%[46.1 µM]	5%
O=C(Cc1cccs1)NCc1ccccc1Br	36*	nt	63*	nt	-1%
CN(C)c1cnn(-c2ccccc2)c(=O)c1Cl	43*	18%	146*	?	-8%
CCOC(=O)CSc1nc2cc3c(cc2c(=O)n1CCCC(=O)NCc1ccc2c(c1)OCO2)OCO3	nt	17%[46.1 µM]	nt	nt	nt
COc1ccc(F)cc1S(=O)(=O)Nc1ccncc1	-2	nt	nt	nt	13%
N/C(=N\OC(=O)c1cccc(Br)c1)c1ccccn1	66*	nt	36*	nt	85%
COc1cccc(NC(=O)C2CCOC2=O)c1 (stereo not given)	nt	nt	nt	nt	-4%
Cc1ccc(/C=c2\sc3n(c2=O)CN(c2ccc(Br)cc2)CN=3)o1	-3	14%	-3	1%	7%
CCC(C)NC(=O)CSc1ccc(S(=O)(=O)N(C)C2CCCCC2)cn1 (stereo not given)	nt	4µM*	nt	?	11%[11.6 µM]
CCOC(=O)c1sc(N/N=C/c2ccc(N(C)C)cc2)nc1C	6	nt	9	nt	39%
CN(C)CCN(Cc1ccco1)C(=O)c1cc2c(Cl)nc3ccccc3c2s1	1	0%	-13	15µM*	-13%
Oc1cccc(/C=N/N2CCCCC2)c1O	40*	nt	96*	nt	13%
CCCOc1ccccc1C(=O)N1CCCCC1CCN1CCCCC1 (stereo not given)	-4	6%[46.1 µM]	-3	?	nt
COc1cccc(C(=O)OCCN(C)C(C)(C)C)c1	-6	nt	-4	-2%	nt
CCOC(=O)c1cc(-c2ccccc2)n(CC(=O)Nc2ccc(OC)c(OC)c2)c1C	-2	6%	19	-19%	10%
O=NN(CCCl)C(=O)NCC1=C[N+](=O)CC=C1	nt	nt	nt	nt	7%
C=CCc1c(C)[nH]c2ccc(C)cc2c1=O	31*	20%	70*	8%	0%
COc1ccc(CCNC(=O)CCCn2c(=O)c3ccccc3n(CC(=O)Nc3cccc(C)c3)c2=O)cc1OC	nt	2%[46.1 µM]	nt	-7%[46.1 µM]	nt
O=C(CSCc1ccc(Br)cc1)NCCc1ccccc1	-3	nt	2	nt	12%
O=C(O)C1Cc2ccccc2CN1C(=O)c1ccco1 (stereo not given)	12*	nt	nt	nt	5%
N=c1c2c(-c3ccccc3)c(-c3ccccc3)n(Cc3ccccc3)c2ncn1CCO	-10	?	-8	?	1%
C=CCNc1cnn(-c2ccccc2)c(=O)c1Cl	18*	2%	79	-22%	0%
SMILES	CHX counter	LASV entry inh	Shiga toxin inh	MARV entry inh	AMA1 RON2 block
COc1ccccc1C(=O)NNC(=O)c1ccc(O)cc1	nt	nt	nt	nt	1%
Cc1cc(C(C)(C)C)oc1C(=O)N(CC(=O)NC1CCCC1)c1cccc(C(F)(F)F)c1	2	?	11	23µM*	-9%
COc1cccc(C(c2c(NC(=O)c3ccccc3)sc(C)c2C)N2CCN(C)CC2)c1 (stereo not given)	-5	?	-7	20µM*	10%[2.32 µM]
O=C(NC(=S)Nc1ccc2nc[nH]c2c1)c1ccccc1	22*	?	50*	0%[46.1 µM]	16%
O=C(c1cc2ccccc2oc1=O)N1CCCN(C(=O)c2cc3ccccc3oc2=O)CC1	nt	nt	nt	nt	0%
Cc1ccc(CN2CCc3nc(N4CCN(C)CC4)ncc3C2)s1	nt	2%[46.1 µM]	nt	nt	nt
NC(=O)CSc1nnc(-c2ccccn2)n1N	0	nt	36	nt	-17%
O=C(Nc1ccc2c(c1)OCO2)N1CCCc2ccccc21	35*	-15%[46.1 µM]	85*	1%[46.1 µM]	11%
Clc1ccc(Cn2ncc3c(N4CCOCC4)ncnc32)cc1	-2	1%	-4	-18%	-4%
O=C(c1cc2ccccc2oc1=O)N1CCN(c2ccccn2)CC1	-1	28%	2	2%	-1%
CCOC(=O)C(C)n1cnc2c(nnn2-c2ccc(C)cc2)c1=O (stereo not given)	15	?	14	17%	0%
O=C1c2ccccc2-c2onc3ccc(NCc4ccco4)c1c23	13*	-24%	-7	?	132%
CCOc1ccc(CNCCN2CCCC2)cc1	-2	?	-9	?	?
Cn1cccc1/C=N/N1CCN(Cc2ccccc2)CC1	15	nt	-1	nt	-17%
CC(C)CNC(=O)C(=O)N/N=C/c1cccs1	28*	?	46	9%	-3%
COc1ccc(NC(=O)c2cc3sccc3n2Cc2ccc(F)cc2)cc1OC	25*	8%	55	-18%	-19%
Fc1ccc2[nH]c(-c3cccs3)cc2c1	nt	-3%[46.1 µM]	nt	-1%[46.1 µM]	nt
COc1ccc(-c2cc(C(=O)Oc3ccc(Br)cc3)c3ccccc3n2)cc1	nt	-3%[46.1 µM]	nt	7%[46.1 µM]	nt
CC(=O)c1ccc(N2CCN(S(=O)(=O)c3ccc4c(c3)NC(=O)CC(=O)N4)CC2)cc1	24*	nt	55*	nt	-12%
Cc1nc(Cl)cc(N/N=C/c2ccc(O)cc2O)n1	44*	?	28*	?	96%
CCn1nnc(NC(=O)c2ccc(-c3ccc(Cl)cc3)o2)n1	36*	-17%	35*	13%[46.1 µM]	7%
COc1ccc(NC(=O)c2nc(C)n(-c3ccc([N+](=O)[O-])cc3)n2)cc1	7	0%[46.1 µM]	-8	0%[46.1 µM]	-2%
CCOc1ccc(OCCOCCNCCOC)cc1	-6	4%	-5	12%	-26%
Cc1ccc(/C(=C\CN2CCCC2)c2ccccn2)cc1	-2	?	-6	11µM*	3%
COCCn1c(-c2ccccc2)nc2ccccc21	66*	11%	96*	?	22%
SMILES	CHX counter	LASV entry inh	Shiga toxin inh	MARV entry inh	AMA1 RON2 block
COc1ccc(NS(=O)(=O)c2cccc(NC(=O)NC3CCCCC3)c2)cc1	2	2µM*	7	?	-20%
Cn1cc(SCC(=O)NCC2CCCO2)c2ccccc21 (stereo not given)	-1	nt	-6	nt	2%
O=C(NCc1cccs1)c1ccccc1C(=O)NCc1cccs1	-1	-6%	-7	2%	3%
Cc1[nH]c2ccccc2c1-c1nc2ccccc2[nH]c1=O	9	?	64*	29%[46.1 µM]	4%
COc1ccc(-c2cc(=O)c3ccccc3s2)cc1	29*	-10%	93*	?	4%
CC(=Nc1ccccc1)C1=C(O)CC(C)(C)CC1=O	22*	-2%	45	-11%[46.1 µM]	12%
CCOC(=O)N1CCN(C(=O)c2ccc3c(c2)N(C)C(=O)/C(=C\c2ccc(OCC)c(OC)c2)S3)CC1	13	5µM*	10	11µM*	5%
CCc1ccccc1NC(=O)c1ccc2c(c1)N(Cc1cccc(Cl)c1)C(=O)c1ccccc1S2(=O)=O	nt	-5%[46.1 µM]	nt	?	nt
CCc1cc2c(=O)c(-c3cscn3)coc2cc1O	31*	?	67*	?	-2%
